Bioassay records (PubChem BioAssay)
A selection: hits, their analogues and other compounds. The true share with any hit is near 4.7%.
ATG4B inhibitor – ATG4B (human) cysteine protease inhibition. AID 504462. Q9Y4P1. ATG4B cleavage of LC3-PLA2, NBD-HPC fluorescence, 1 h. 340,000 compounds, 0.51% hits. inhibition, % at 8.33 µM; in the data active = inhibition above about 40%
Target sequence (Q9Y4P1 whole entry, looked up): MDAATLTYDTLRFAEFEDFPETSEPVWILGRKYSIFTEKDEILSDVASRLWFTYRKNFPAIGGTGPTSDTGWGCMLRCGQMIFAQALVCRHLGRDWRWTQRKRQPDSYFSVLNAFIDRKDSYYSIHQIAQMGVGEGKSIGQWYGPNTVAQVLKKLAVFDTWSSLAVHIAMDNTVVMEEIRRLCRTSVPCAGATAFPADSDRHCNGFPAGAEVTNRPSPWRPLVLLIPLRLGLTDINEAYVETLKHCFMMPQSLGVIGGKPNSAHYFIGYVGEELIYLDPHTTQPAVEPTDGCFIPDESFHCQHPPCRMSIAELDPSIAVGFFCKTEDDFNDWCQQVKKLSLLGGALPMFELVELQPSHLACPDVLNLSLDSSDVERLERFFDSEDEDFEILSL
SKKanGAS inh – inhibitors of SKKanGAS S. pyogenes growth in kanamycin (SK-promoter or general growth effect). BacTiter-Glo, 6 h. inhibition, % at 7.5 µM. 300,000 compounds, 1.3% hits;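 active = mean replicate score, as percent of positive control median, at least 50; inconclusive = mean below 50 but one replicate at or above 50; inactive = mean and every replicate below 50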;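 also: strain carries kanamycin resistance gene driven by streptokinase promoter and grows in 40 µg/ml kanamycin; loss of luminescence reflects streptokinase promoter inhibition or plain growth inhibition; 0% = median of DMSO wells and 100% = positive control at its reference dose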
tim10-1 inh – tim10-1 yeast growth inhibition | inhibition, % at 20 µM | S. cerevisiae tim10-1 ts strain growth, BacTiter-Glo, 24 h | 330,000 compounds, 2.2% hits | AID 463190;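 active = inhibition of at least 40%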;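 also: mutant grown at 25 °C; 0% = DMSO wells with yeast and 100% = wells holding no yeast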
PfHsp90 yeast 2 – reduces growth (ATP signal) of yeast expressing P. falciparum Hsp90 | S. cerevisiae expressing PfHsp90, BacTiter-Glo ATP, 48 h; yeast lacking PDR1 and PDR3 efflux regulators | inhibition, % at 9.4 µM | 310,000 compounds, 0.32% hits;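 active = every replicate shows inhibition above about 80%, whatever the replicate mean, limit read from the data; inconclusive = mean inhibition reaches the set limit but some replicate falls short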;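 also: 0% = DMSO neutral controls and 100% = 20 µM radicicol positive controls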
tim23-1 inh – inhibits growth of tim23-1 mutant yeast. AID 463212. inhibition, % at 20 µM. 330,000 compounds, 1.3% hits. S. cerevisiae tim23-1 growth, BacTiter-Glo luminescence, 24 h;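 active = growth inhibition of the mutant yeast at or above 50%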;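 also: temperature-sensitive mutant grown at 25 °C; plate controls were DMSO-treated mutant yeast for no effect and medium wells lacking yeast for full effect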
TIM10 inh – TIM10 yeast growth inhibition. S. cerevisiae TIM10 strain growth, BacTiter-Glo luminescence, 24 h. inhibition, % at 10 µM. 330,000 compounds, 1.4% hits;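 active = inhibition of 40% or more at the single tested concentration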;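 also: wild-type TIM10 isogenic control strain grown at permissive 25 °C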
tim10-1 conf – tim10-1 yeast growth inhibition, confirmed; shares compounds with tim10-1 inh; 7,400 compounds, 56% hits; inhibition, % at 20 µM; S. cerevisiae tim10-1 ts strain growth, BacTiter-Glo, 24 h;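 active = inhibition of yeast growth at or above a set limit in either of two repeat tests at 20 µM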;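 also: tim10-1 mutant grown at permissive 25 °C to find synthetic lethal compounds; 0% = DMSO yeast wells and 100% = medium wells without yeast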
TIM10 conf – confirmation of TIM10 yeast growth inhibitors. AID 463215. shares compounds with TIM10 inh. S. cerevisiae tim10 strain growth, BacTiter-Glo luminescence, 24 h. 4,600 compounds, 63% hits. inhibition, % at 10 µM;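 active = inhibition of yeast growth at or above a set limit in either of two replicates at 10 µM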;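 also: this counterscreen used the strain with wild-type TIM10; 0% = yeast with DMSO and 100% = medium wells lacking yeast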
tim23-1 confirm – tim23-1 yeast growth inhibition, confirmed; inhibition, % at 20 µM; 4,400 compounds, 83% hits; S. cerevisiae tim23-1 growth, BacTiter-Glo luminescence, 24 h; shares compounds with tim23-1 inh;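 active = inhibition above about 39% in either of two replicate wells at 20 µM, limit read from the data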;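 also: temperature-sensitive tim23-1 mutant grown at 25 °C; 0% = DMSO wells with yeast and 100% = medium wells without yeast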
Active calls of the source: *; ? = inconclusive; . = no result shown.

SMILES	ATG4B inhibitor	SKKanGAS inh	tim10-1 inh	PfHsp90 yeast 2	tim23-1 inh	TIM10 inh	tim10-1 conf	TIM10 conf	tim23-1 confirm
CCSc1cc(C2C(C#N)=C(N)Oc3n[nH]c(C)c32)c(C)o1 (centres undefined)	-11	2	63*	11	10	48*	47*	45*	.
COc1ccccc1N1C(=O)NC(=O)/C(=C/c2ccc([N+](=O)[O-])s2)C1=O	-6	10	77*	.	67*	73*	68*	19	70*
Cc1ccc(NC(=O)CN2C(=O)CN=C(c3ccccc3)c3cc(Cl)ccc32)cc1	-7	4	45*	13	61*	11	20	.	52*
Cc1ccc(S(=O)(=O)N(c2cc(Cl)c(O)c(Cl)c2)P(=O)(OC(C)C)OC(C)C)cc1	-6	-16	17	-3	26	22	.	.	.
Cc1cccc(N2C(=O)/C(=C/N3CCN(C(=O)c4ccco4)CC3)C(=O)NC2=S)c1	-14	-4	1	-4	-1	3	.	.	.
COc1ccc(CN2C(=O)NC(=O)/C(=C/c3ccc([N+](=O)[O-])s3)C2=O)cc1	4	13	67*	101*	59*	82*	75*	24	75*
O=C1NC(=O)N(Cc2ccc(F)cc2)C(=O)/C1=C\c1ccc([N+](=O)[O-])s1	12	13	70*	101*	60*	83*	75*	25	76*
Cc1cc(C)cc(N2C(=O)NC(=O)/C(=C\c3cccn3-c3ccccc3)C2=O)c1	2	7	3	-8	12	17	.	.	.
O=C1NC(=O)C(=Cc2ccccc2OCCOc2ccc([N+](=O)[O-])cc2)C(=O)N1	30	.	.	8	.	.	.	.	.
COc1cccc(N2C(=O)NC(=O)/C(=C/c3ccc([N+](=O)[O-])s3)C2=O)c1	5	12	73*	7	65*	87*	69*	29	78*
C(=NN1CCCCCC1)c1c[nH]c2ccccc12	-3	.	.	.	.	.	.	.	.
CCN1/C(=C\C=C\C2=[N+](CC)c3ccccc3C2(C)C)C(C)(C)c2ccccc21	-3	58*	42*	14	58*	46*	28	27	40*
O=C(NC1CC1)c1cn(Cc2ccccc2)nc1-c1ccccc1	7	.	1	.	6	2	.	.	.
COC(=O)C(O)(c1ccc(NC(=S)NC(=O)c2ccc(Cl)cc2Cl)c(C)c1)C(F)(F)F (centres undefined)	3	3	53*	-9	59*	23	37*	.	58*
CCOc1ccc(N2C(=O)NC(=O)/C(=C\c3cc(OC)c(OC)cc3[N+](=O)[O-])C2=O)cc1	-5	-1	22	-8	6	22	.	.	.
COc1cccc(N2C(=O)NC(=O)/C(=C/c3ccc4c(c3)Cc3ccccc3-4)C2=O)c1	2	-3	19	-5	31	4	.	.	.
Cc1ccc(Cn2nnnc2CN2CCC(n3nnc4cc(C)ccc43)CC2)cc1	-12	-25	52*	-54	45	50*	46*	28*	.
CCOC(=O)C1=C(N)Oc2cc(C)oc(=O)c2C12C(=O)N1c3c(cccc32)C(C)=CC1(C)C (centres undefined)	-8	-6	16	-8	42	20	.	.	.
O=C(COC(=O)Cc1ccccc1)NC(=O)NC1CCCCC1	0	-7	8	.	7	0	.	.	.
CN(C)c1ccc(/C=C/C=C/c2sc3ccccc3[n+]2C)cc1	1	19	7	19	27	22	.	.	.
CC(C)C(=O)c1cn(Cc2ccccc2C#N)c2ccccc12	-5	3	18	-12	16	10	.	.	.
COc1cc(/C=C/[N+](=O)[O-])ccc1O	0	3	43*	-15	77*	19	18	.	76*
N#CC(C#N)=NNc1ccc(-n2ccc(C(F)(F)F)n2)cc1	8	31	50*	-16	51*	48*	59*	23	61*
CCN(CC)c1ccc(/C=C/[N+](=O)[O-])cc1	6	-3	-7	12	44	4	.	.	.
Cc1cc(C(C#N)c2ccc(Cl)cc2)c(Cl)cc1NC(=O)c1cc(I)cc(I)c1O (centres undefined)	25	105*	43*	-27	70*	38	45*	.	61*
SMILES	ATG4B inhibitor	SKKanGAS inh	tim10-1 inh	PfHsp90 yeast 2	tim23-1 inh	TIM10 inh	tim10-1 conf	TIM10 conf	tim23-1 confirm
COc1ccc(N2C(=O)NC(=O)/C(=C/c3ccc([N+](=O)[O-])s3)C2=O)cc1	-3	15	62*	.	61*	90*	71*	69*	76*
CCOc1ccc(N=Cc2c(O)n(-c3ccc(C)c(C)c3)c(=O)[nH]c2=O)cc1	7	0	15	.	6	-7	.	.	.
CC(=O)c1c(C)n(C2CCCCC2)c2ccc(O)cc12	6	12	7	-2	8	6	.	.	.
COC(=O)C1=C(c2ccc3ccccc3c2)C[C@@H]2CC[C@H]1N2C(=O)N1CCC(C)CC1	16	.	1	-56	25	10	.	.	.
CN1C(=O)C(=Cc2ccccc2OCCOc2ccc([N+](=O)[O-])cc2)C(=O)N(C)C1=O	23	6	50*	10	74*	69*	42*	66*	90*
COc1cc(/C=C(/C)[N+](=O)[O-])ccc1OCc1ccccc1Cl	23	.	49*	-30	52*	52*	36*	44*	71*
Cc1ccc(/C=C2\C(=O)NC(=S)N(c3ccc(F)cc3)C2=O)s1	-6	14	70*	-7	55*	43*	36*	38*	72*
Nc1ccc(N2CCN(Cc3ccccc3Cl)CC2)c(Cl)c1	-2	10	27	-1	26	26	.	.	.
CN1C(=O)/C(=C/c2cccn2-c2ccc3ccccc3c2)C(=O)NC1=S	6	?	56*	2	66*	46*	53*	49*	64*
CNC(C)Cc1ccccc1Sc1ccc(O)cc1 (centres undefined)	-11	3	10	9	12	-5	.	.	.
CC[n+]1c(/C=C/C=C/c2ccc(N(C)C)cc2)sc2ccccc21	29	30	85*	24	83*	82*	90*	74*	82*
O=C1NC(=O)N(Cc2ccc(F)cc2)C(=O)/C1=C\c1ccc(N2CCCC2)cc1	-1	2	23	2	25	11	.	.	.
